Source: PubChem BioAssay AID463173 (ICCB-Longwood Screening Facility, Harvard Medical School, 2010)
In all, about 52,000 compounds went through this assay and about 4,300 (8.3%) were called active. The entries come from a sample that favours actives as a whole. A number with no mark means an inactive call. Rule as the data show it: active = survival mostly below about 52% (no sharp cut-off); inactive = mostly above about 56%.

Each compound was assayed on DeltatarO mutant (assay: growth inhibition of S. aureus wild type versus tarO mutant, primary screen, teichoic acid synthesis inhibitors, RN4220, OD600 (AID 463173)). Conditions: OD600, 18 h, hits give low values, screened at 18.75 µg/mL (by protocol).

Row | Structure (SMILES) | survival
1 | CCc1cccc(NC(=O)C(Cc2ccccc2)NS(=O)(=O)c2cccs2)c1 (centres undefined) | 44% (active)
2 | O=C(CSc1ccccc1)N1CCc2c([nH]c3ccccc23)C1c1ccc(F)cc1 (centres undefined) | 76%
3 | Nc1nnc2c(Nc3ccccc3)nc3nonc3n12 | 86%
4 | COc1cc(NC(=O)c2cc(-c3cccc(Cl)c3)on2)c(OC)cc1Cl | 61%
5 | CCOc1ccc(-n2c(=O)c3c(C)c(C)sc3n(CC(=O)N(CC)Cc3ccccc3)c2=O)cc1 | 45% (active)
6 | Cc1cccc(C(=O)Nc2cc(-c3nc4cccnc4s3)ccc2C)c1 | 45% (active)
7 | C=CCN(CC=C)C(=O)COc1ccc(Cl)cc1Cl | 73%
8 | CC(Nc1ccc(-c2nc(-c3ccco3)no2)cc1[N+](=O)[O-])c1ccccc1 (centres undefined) | 100%
9 | CCOC(=O)c1ccc(N2C(=O)c3n[nH]c(C)c3C2c2cccc(Br)c2)cc1 (centres undefined) | 8% (active)
10 | CCC(CC)C(=O)OCc1cc(=O)n2nc(C3CCCCC3)sc2n1 | 88%
11 | COc1ccc(NC(=O)CSc2nc3ccccc3nc2N2CCC(C)CC2)cc1 | 45%
12 | CC1=C(C(=O)N2CCN(c3ccc(Cl)cc3)CC2)C2(CCC(C)CC2)OC1=O (centres undefined) | 121%
13 | CC1CCN(c2nn3c(=O)c(C(=O)NCCc4ccccc4)cnc3s2)CC1 | 95%
14 | COc1ccc(CC(=O)Nc2ccc3nc(Nc4cccc(Cl)c4)cc(C)c3c2)cc1 | 98%
15 | O=C(Nc1cccc(-c2nc3ccccc3o2)c1)c1cc([N+](=O)[O-])ccc1N1CCOCC1 | 42% (active)
16 | Cc1ccc2c(c1)-c1onc(C(=O)N(C)c3cccc(C(F)(F)F)c3)c1CO2 | 108%
17 | CC(C)CCNC(=O)CCC(=O)N1Cc2ccccc2Oc2ncccc21 | 55%
18 | Cc1cccc(NC(=O)C2CCCN(c3nnc(-n4c(C)ccc4C)s3)C2)c1C (centres undefined) | 75%
19 | CCc1ccc(N=C2NC(=O)CC(C(=O)Nc3ccc(OC)cc3)S2)cc1 (centres undefined) | 87%
20 | O=C(CCN1C(=O)CSC1=O)Nc1ccccc1 | 114%
21 | Cc1ccc(CNC(=O)c2cc3sc(Cl)cc3n2C)cc1 | 80%
22 | CS(=O)(=O)c1ncc(Cl)c(C(=O)Nc2c(C(=O)c3ccc(Cl)cc3)oc3ccccc23)n1 | 109%
23 | O=C(Nc1ccc(Cl)cc1)c1cc(S(=O)(=O)NC2CCCCCC2)ccc1F | 90%
24 | Cc1cccc(Oc2ccc(NC(=O)CCC(=O)OCC(=O)c3ccc(Br)cc3)cc2)c1C | 68%
25 | N#CC(C#N)=Cc1ccc(-c2ccc3c(c2)COC3=O)o1 | 90%

Row | Structure (SMILES) | survival
26 | O=C(Nc1ccc(O)c(-c2nc3ccccc3o2)c1)c1ccco1 | 71%
27 | Cc1ccc(C(=O)c2oc3ccccc3c2NC(=O)c2cc(-c3ccccc3)on2)cc1 | 77%
28 | Cc1cc(Cl)ccc1NC(=O)C(=O)NCc1ccco1 | 135%
29 | CC(C)c1c(O)nc(SCCN2CCOCC2)[nH]c1=O | 92%
30 | COc1ccc(CCN=C(N)Nc2nc(C)cc(C)n2)cc1 | 39% (active)
31 | CC1=C(C(=O)NCc2ccccc2Cl)C2(CCCCCC2)OC1=O | 49%
32 | Cc1c(C)c2cc3c(c(C)c2oc1=O)OCN(CCc1ccc(F)cc1)C3 | 41% (active)
33 | Cc1ccccc1NC(=O)CSc1nc2c(c(=O)n(C)c(=O)n2C)n1Cc1ccccc1F | 56%
34 | CCSc1nc2ccccc2c(OCc2ccc(Cl)cc2)c1C(=O)OC | 98%
35 | COc1ccc(C(=O)NCCc2sc(-c3cccc(F)c3)nc2C)cc1 | 67%
36 | CN(C(=O)Nc1cn(C)c(=O)c2ccccc12)c1ccccc1 | -5% (active)
37 | Cc1nn(CC(=O)Nc2cccc(C(F)(F)F)c2)c(=O)c2nn(-c3ccccc3)c(C)c12 | 75%
38 | COC(=O)c1ccc([C@H]2Nc3ccc(S(=O)(=O)Nc4cccc(C)c4)cc3[C@H]3C=CC[C@H]32)cc1 | 50%
39 | COc1ccc(NC(=O)CC2C(=O)N(c3ccccc3)C(=O)N2CCc2sccc2C)cc1 (centres undefined) | 65%
40 | CCCOc1ccccc1C1Oc2nc(SC)nnc2-c2ccccc2N1C(C)=O (centres undefined) | 82%
41 | COc1ccc(CCN2C(=O)c3oc4cc(C)cc(C)c4c(=O)c3C2c2ccc(F)cc2)cc1OC (centres undefined) | 56%
42 | CNC(=O)c1cc(Nc2nnc(-c3ccc(O)cc3)c3ccccc23)ccc1OC | 170%
43 | Cc1ccc(OCCSc2nc3ccccc3n2CC(=O)NC(C)C)cc1 | 52%
44 | COc1ccc(CCNC(=O)Cn2nc(-c3ccc(Cl)cc3)ccc2=O)cc1OC | 75%
45 | Cc1cccc(OC2CCS(=O)(=O)C2)c1 (centres undefined) | 87%
46 | CCn1cc(S(=O)(=O)c2cccc(C)c2)c(=O)c2cc(F)c(N3CCCCC3C)cc21 (centres undefined) | 83%
47 | CCOC(=O)C1(C)C=C(Nc2cccc(C)c2)C(=O)N1c1ccccc1 (centres undefined) | 15% (active)
48 | COc1ccc(Cn2ccn(Cc3cccc(C)c3)c(=O)c2=O)cc1 | 109%
49 | COc1ccc(C2c3[nH]c4ccccc4c3CCN2C(=O)CCC2CCCC2)cc1 (centres undefined) | 95%
50 | CC(C)Nc1ccc(-c2nc(-c3ccccn3)no2)cc1[N+](=O)[O-] | 38% (active)

Row | Structure (SMILES) | survival
51 | O=C(Nc1onc2c1CCCC2)c1ccc(Cl)cc1 | 77%
52 | CCCNC(=O)N1CCN(S(=O)(=O)c2ccc3c(ccn3C)c2)CC1 | 83%
53 | O=C(NCc1ccc2c(c1)CCN2C(=O)c1ccc(F)cc1)c1cc2ccccc2[nH]1 | 97%
54 | CCN(CC)C(=O)c1sc2c(c1C)c(=O)n(-c1ccc(C)c(C)c1)c(=O)n2CC(=O)Nc1ccc(OC)cc1OC | 78%
55 | O=C(N=Nc1c(O)[nH]c2ccccc12)C1CC1c1ccccc1 (centres undefined) | 35% (active)
56 | COc1cc(OC)cc(-n2nnc(-c3nc(-c4ccccc4Cl)no3)c2N)c1 | 86%
57 | COc1ccc(NC(=O)CCS(=O)(=O)c2cccc3nonc23)cc1Cl | 68%
58 | CN(c1ccc(O)cc1)c1nc(-c2cccs2)cs1 | 1% (active)
59 | Cc1ccc(Cl)cc1-n1ncc2c(NCCc3ccccc3)ncnc21 | 60%
60 | CCOC(=O)c1ccc(NC(=O)CSc2nc3ccccc3c(=O)n2CCNC(C)=O)cc1 | 91%
61 | CCOC(=O)c1c(C)sc(-c2c(-c3ccc4c(c3)OCCO4)[nH]c3c2c(=O)n(C)c(=O)n3C)c1O | 128%
62 | Cc1cc2oc(C(=O)Nc3c(C(=O)Nc4ccccc4)oc4ccccc34)cc(=O)c2cc1C | 106%
63 | Cc1ccc(S(=O)(=O)C(CNC(=O)C(=O)NCCc2ccccc2)c2cccs2)cc1 (centres undefined) | 107%
64 | Cc1c(C2=CCN(S(=O)(=O)c3cccc(Cl)c3)CC2)c2ccccc2n1CC(=O)N1CCCC1 | 75%
65 | COc1ccc(NC(=O)c2c(NC(=O)c3cccc(C)c3)sc3c2CCC3)cc1 | 64%
66 | O=C(CSc1nc2ccccc2nc1Cc1ccc(F)cc1)Nc1ccc2c(c1)OCO2 | 52% (active)
67 | Cc1ccc(S(=O)(=O)N2CCC(C(=O)NCc3ccccc3Cl)CC2)cc1 | 74%
68 | Oc1ccccc1C1OC2CCCCC2C2=CCCCC21 (centres undefined) | 34% (active)
69 | Cc1ccc(CNC(=O)C2CCN(S(=O)(=O)c3ccc(F)cc3)CC2)cc1 | 62%
70 | Cc1cc(C)c2c(n1)nn1c(C)c(CCC(=O)NCc3ccccc3Cl)c(C)nc21 | 82%
71 | COc1ccc(NS(=O)(=O)c2cc3[nH]c(=O)c(=O)[nH]c3cc2C)cc1Cl | 94%
72 | CCCOc1ccc(C(=O)Nc2cccc(NC(=O)c3cccc(Cl)c3)c2)cc1 | 70%
73 | CCOc1cc(C2C(C(=O)Nc3ccccc3)=C(C)Nc3ncnn32)cc(Br)c1O (centres undefined) | 102%
74 | O=C1c2ccccc2-c2onc3c(Br)cc(NC4CCCCC4)c1c23 | 101%
75 | O=C(NC1CC(=O)N(c2ccc(F)cc2)C1)c1ccc(S(=O)(=O)N2CCCCC2)cc1 (centres undefined) | 75%

Row | Structure (SMILES) | survival
76 | Cc1ccc(-c2noc(CNC(=O)c3ccc(C(C)(C)C)cc3)n2)cc1 | 79%
77 | O=C(CSc1nnc(-c2cccs2)o1)Oc1ccccc1Cl | 81%
78 | Cc1ccc(-n2ncc(C(=O)NCCN3CCC(Cc4ccccc4)CC3)c2C2CCN(C(=O)OC(C)(C)C)CC2)cc1 | 98%
79 | CCS(=O)(=O)N1CCc2cc(C(=O)Nc3ccc(C(=O)OC)cc3)ccc21 | 49%
80 | COc1ccc(/C=C/c2nc(C#N)c(NC3CCCCC3)o2)cc1OC | 36% (active)
81 | CCCN1c2cccc3cccc(c23)S1(=O)=O | 101%
82 | Cc1ccc(C)c(NC(=O)c2ccc3c(c2)CCN3S(C)(=O)=O)c1 | 105%
83 | Cc1ccccc1Nc1c(-c2ccc(Cl)cc2)nc2c(C)cccn12 | 69%
84 | CC(C)CCNC(=O)C(=O)Nc1c2c(nn1-c1ccc(Cl)cc1)CSC2 | 86%
85 | O=C(c1ccc2c(c1)N(Cc1ccccc1)C(=O)c1ccccc1S2(=O)=O)N1CCCCCC1 | 70%
86 | COc1ccc(-c2ccc(=O)n(CC(=O)Nc3ccc(N(C)C)cc3)n2)cc1 | 90%
87 | Cc1ccc(CN(Cc2ccco2)C(=O)c2cccc(C)c2)cc1 | 68%
88 | CCC(=O)Nc1ccc2nc3c(=O)n(C)c(=O)n(C)c3nc2c1 | 66%
89 | COc1ccc(C(=O)Nc2ccc3nc(N4CCC(C)CC4)cc(C)c3c2)cc1 | 56%
90 | O=C(CC1(O)C(=O)N(CCc2ccccc2)c2ccc(Br)cc21)c1ccccc1O (centres undefined) | 40% (active)
91 | CCCC(CCC)C(=O)Nc1ccc(NC(=O)c2ccco2)cc1 | 98%
92 | COc1ccc(CCNC(=O)c2ccc3c(c2)sc2nc(-c4ccccc4)cn23)cc1OC | 47% (active)
93 | CCc1ccc(-n2nc(CO)c(C(=O)NCCCc3ccccc3)n2)cc1 | 95%
94 | COc1cccc(-n2c(=O)c3c(C)c(C(=O)N(C)C)sc3n(Cc3cccc(C)c3)c2=O)c1 | 37% (active)
95 | CSc1ccc(CCNC(=O)c2ccc3c(c2)nc2n3CCCCC2)cc1 | 82%
96 | COc1cccc(C(=O)Nc2nc3nc(C)c(C)c(=O)n3[nH]2)c1 | 104%
97 | Cc1c(NC(=O)c2ccc(-c3ccc(F)cc3)o2)cccc1-c1nc2ncccc2o1 | 55%
98 | CCC1CN(C(=O)N2CCC(C(=O)NCc3ccc(N(C)C)cc3)CC2)c2ccccc2O1 (centres undefined) | 73%
99 | COc1ccc(CN2CCN(c3ncnc4sc5c(c34)CCCC5)CC2)cc1F | 33% (active)
